Reference: ChEMBL document CHEMBL4513216, “Probing the Open Global Health Chemical Diversity Library for Multistage-Active Starting Points for Next-Generation Antimalarials” (ACS Infect Dis, 2020)
Hit rate of the full screen: of about 69,000 compounds, about 8,600 (12%) showed an effect of 50% or more. The entries come from a sample that favours strong results as a whole.

What follows are molecules tested on Plasmodium berghei (assay: Screen against P. berghei liver stage (PbLuc), transformed with Luciferase, at 10uM). Details: tested at 10 uM.
Assay type: functional, HepG2

Structure (SMILES)	INHIBITION
CCNc1cc2c(nn1)CCN(C(=O)c1cccc3c1OCO3)C2	-4.16%
CSCCC(Nc1nc(C)cc(C)n1)C(=O)NC1CCCC1 (centres undefined)	36.8%
Cc1nc[nH]c1CN1C[C@H]2CC[C@@H](C1)N(C(=O)CCc1cccnc1)C2	8.38%
CCn1c(NCc2ccccc2)nc2c(C)nn(C)c2c1=O	33.3%
COc1ccc(-n2nnc(C(=O)O)c2-c2ccccn2)cc1	32.2%
Cn1cccc1C(=O)N1CCO[C@@H]2CN(Cc3ccco3)C[C@@H]2C1	15.8%
Cc1cc(C(=O)Nc2ccc(-c3nnc(N(C)C)o3)cc2)oc1C	22.1%
COC(=O)c1cc(C(=O)N2CCC(OC)CC2)n(-c2ccccc2)n1	-12.33%
CC(C)N1CC2(CCCN(Cc3noc(C4CCCC4)n3)C2)CCC1=O (centres undefined)	50.5%
NCCN1C(=O)CC[C@H]2CN(Cc3ccc4occc4c3)CC[C@H]21	30.3%
CC(=O)N1CCCCCC1C1CCN(Cc2nc(C3CC3)no2)CC1 (centres undefined)	55.4%
O=C(CN1CCCC1=O)N1CCC(O)(Cn2ccc3ccncc32)CC1	7.52%
Cc1nc(C)c(C(=O)N2CCc3cc(F)ccc3C2C)o1 (centres undefined)	52.6%
CCc1[nH]ncc1C(=O)N1CCCN(Cc2nccn2C(C)C)CC1	-33.8%
CC(=O)N1CCCC(Cc2cncc(Br)c2)C1 (centres undefined)	44.1%
CC(CCc1ccccc1F)C(=O)NS(C)(=O)=O (centres undefined)	12.9%
NCCc1c(-c2ccc(F)cc2)[nH][nH]c1=O	39.1%
Cc1ncsc1CN1C[C@H](C(=O)NCC2CC2)[C@@H]2CCO[C@@H]2C1	24.9%
Cc1ccc(F)c(-n2nnc(C(=O)O)c2-c2ccncc2)c1	7.9%
Cc1ccc(C(=O)NCc2ccnc(N3CCN(C)CC3)c2)cn1	38.9%

Structure (SMILES)	INHIBITION
Cc1cccc(CNC(=O)CC2CCN(Cc3ccccn3)CC2)n1	18.3%
Cc1cc(C)n(C2CCCN(C(=O)Cc3cccs3)C2)n1 (centres undefined)	-5.25%
O=C1COC2(COCCN(Cc3ccsc3)C2)CN1c1ccoc1 (centres undefined)	12.4%
CN(Cc1ccccc1)C(=O)CN1CCOC(Cn2cncn2)C1 (centres undefined)	-9.37%
Cc1nc(C(=O)N2CCN(C(=O)C3CCC3)[C@@H]3CS(=O)(=O)C[C@@H]32)cs1	33.1%
CCOc1cc(Cl)c(CN2CCC3(CCCNC3=O)C2)cc1OC (centres undefined)	9.41%
Cc1cc(NC(=O)CN2CCCC2c2noc(C(C)C)n2)no1 (centres undefined)	50.3%
Cc1csc(C2(NCc3nc(-c4ccco4)oc3C)CCCC2)n1	64.5%
Cc1cccc(S(=O)(=O)N2C[C@@H]3C[C@H](C(=O)NC4CCC4)[C@H](C2)O3)c1	5.36%
Cn1cnc(S(=O)(=O)N2CCN(CC3CC3)c3ncccc3C2)c1	-22.1%
CC(C)(C)n1ncc(NCCc2ccccc2C(F)(F)F)c(Cl)c1=O	76.6%
COc1ccc2c(c1)OCC(CNC(=O)c1ccncc1)C2 (centres undefined)	4.2%
Cn1cc(N2CC3(COCCN(Cc4ccsc4)C3)OCC2=O)cn1 (centres undefined)	18.2%
O[C@]12CCNC[C@H]1CN(c1nccc3ccccc13)CC2	53.9%
Cc1cccc(N(CC(=O)c2ccccc2)C2=NCCCCC2)c1	51.6%
CCCN1CCCC2(CCN(Cc3noc(C4CCCC4)n3)C2)C1=O (centres undefined)	-15.8%
Cn1ccc(NC(=O)CN2C[C@@H]3CC[C@H]2CN(Cc2ccccn2)C3)n1	45.8%
CCn1cc(Cl)c(C(=O)Nc2ccc3c(c2)C(C)(C)C(=O)N3C)n1	20.9%
O[C@H]1Cc2ccccc2[C@H]1Nc1ncccc1C(F)(F)F	56.3%
